Assay outcomes (PubChem)
HCMV antiviral – inhibitors of human cytomegalovirus | HFF cells, HCMV-luciferase reporter, 72 h; stronger effect = lower value | activity change, negative = inhibition, % at 57.5 µM | actives 4.5% (n = 410,000) | AID 1259415; in the data active = activity change below about -60%; inconclusive = no clear call, values can overlap the other calls; inactive = above about -39%
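Human foreskin fibroblasts infected with luciferase-reporter HCMV at MOI 1 PFU/cell, compounds at two doses. Luciferase measured 72 h post infection; normalized to buffer-only basal and Salinomycin (10uM) controls.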
Giardia FBPA inh – blocks Giardia fructose-bisphosphate aldolase activity | A8B2U2 | purified Giardia FBPA | Potency, µM (highest dose often 59.6 µM), inactives show at the highest dose activity, negative = inhibition, actives largely listed as inhibitors | actives 0.71% (n = 290,000); also: potency is read from the fitted curve at half-maximal effect; nearly all actives have a fitted effect of over 55% in size
Target sequence (A8B2U2 whole entry, looked up): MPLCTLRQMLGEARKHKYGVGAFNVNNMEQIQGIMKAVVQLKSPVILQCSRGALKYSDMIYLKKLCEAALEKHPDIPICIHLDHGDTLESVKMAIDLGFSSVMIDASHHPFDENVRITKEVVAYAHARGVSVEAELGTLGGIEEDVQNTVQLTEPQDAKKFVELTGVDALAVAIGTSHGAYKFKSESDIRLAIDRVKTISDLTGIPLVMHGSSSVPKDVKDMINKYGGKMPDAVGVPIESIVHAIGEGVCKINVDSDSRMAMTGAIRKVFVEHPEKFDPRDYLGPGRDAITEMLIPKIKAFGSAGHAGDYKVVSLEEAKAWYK
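40 nM FBPA preincubated 10 min at RT with compound (up to 57.5 uM final), then substrate plus GAPDH/TPI/NAD/arsenate coupling and diaphorase/resazurin added. Fluorescence read after 20 min at RT, 525/598 nm.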
Pf growth 96h – P. falciparum growth inhibition at 96 hour, primary screen for plastid delayed-death inhibitors. P. falciparum luciferase reporter growth, 96 h. Potency, µM (series often up to 28.7 µM), without a hit: at the top dose activity change, negative = inhibition, usual class: inhibitors. actives 6.9% (n = 320,000); also: potency is read from the fitted curve at half-maximal effect
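Delayed-death screen, second-generation endpoint: infected erythrocytes, 2% hematocrit, 0.05% parasitemia final; 96 hours at 37 C, 5% CO2; luciferase detection reagent; luminescence decrease equals reduced growth.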
Pf growth 48h – P. falciparum growth inhibition at 48 hours (one generation); P. falciparum luciferase growth in erythrocytes, 48 h; actives 5.9% (n = 310,000); Potency, µM (highest dose often 28.7 µM), for inactives: top-dose activity change, negative = inhibition, hits mostly inhibitors; also: potency is read from the fitted curve at half-maximal effect
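Read-out is firefly luciferase luminescence from an integrated reporter in P. falciparum, so falling signal marks reduced parasite growth. Infected erythrocytes were at 2% hematocrit and 0.1% parasitemia (final) in Albumax-supplemented RPMI 1640.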
Sm TGR block – inhibitors of Schistosoma mansoni thioredoxin glutathione reductase; purified TGR, DTNB reduction, TNB absorbance 405 nm; Potency, µM (series often up to 114 µM), for inactives: at the top dose activity change, negative = inhibition, hits mostly inhibitors; actives 3% (n = 360,000); also: potency is read from the fitted curve at half-maximal effect; nearly all actives have a fitted effect of over 60% in size
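Kinetic colorimetric format: TGR-catalysed, NADPH-driven DTNB reduction monitored via TNB absorbance. Enzyme dispensed at 20 nM; compound exposure 15 min at room temperature before reaction start.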
Starred values were filed as active, the others as inactive; i = inactive; ? = inconclusive; / = no result given; [ ] = another dose, or the depositor's remark. Compounds with a hit are over-represented: about 14% of the library has one in this group of screens. Unless noted, calls follow the shape of the dose curve; as a rule, active = well fitted curve in the direction sought with a large enough effect; inconclusive = small, poorly fitted or top-dose-only effect, or another doubt; inactive = no such curve, though single readings can be large; an effect the other way counts as inactive or inconclusive. % is scaled to controls: 0 for no effect and ±100 for the full control effect.

SMILES	HCMV antiviral	Giardia FBPA inh	Pf growth 96h	Pf growth 48h	Sm TGR block
COc1ccc(OCc2nc3ccccc3n2C(C)c2ccccc2)cc1 (stereo unspecified)	-19	/	/	/	0%
CCCNC(=O)N1[C@@H]2Cn3c(cccc3=O)[C@H]1[C@@H](C(=O)OC)[C@@H]2CO	8	/	/	/	/
CCC(=O)Nc1ccc(N2CCN(C(=O)c3ccco3)CC2)c(Cl)c1	7	1%	?	-11%	-1%
O=S(=O)(c1ccc2nc(Nc3ccc(Br)cc3F)ccc2c1)N1CCCC1	-4	/	/	/	-7%
Cc1ccn(CCC(=O)N2CCCC(CCC(=O)NCc3ccc(F)c(F)c3)C2)n1 (stereo unspecified)	-1	1%	12µM*	-11%	1%
O=c1c(Cl)c(NCCCO)cnn1-c1nc2ccccc2[nH]1	-98*	-1%	463%	348%	8.9µM*
COc1ccc(N/N=C(/C)c2cnnc(-c3ccccc3)n2)cc1	?	0%	0.37µM*	?	-8%
CCCc1cc(NCCCn2ccnc2)n2nc(C)c(-c3ccccc3)c2n1	?	0%	0.41µM*	?	-16%
COc1ccccc1C(=O)Nc1nnc(S(=O)(=O)N2CCCCCC2)s1	-9	?	?	0%	-1%
COCCNC(=O)CC(=O)N/N=C/c1ccc(C(=O)OC)cc1	-15	-2%	?	27%	17%
CCOc1ccc(C(=O)Nc2ccccc2N2CCN(C(=O)c3ccccc3)CC2)cc1[N+](=O)[O-]	23	/	1.7µM*	1.3µM*	3%
CC(=O)Oc1ccccc1C(=O)N1CCN(S(=O)(=O)c2ccc3ccccc3c2)CC1	3	0%	?	/	-2%
C/C(=N/NS(=O)(=O)c1ccc(Br)cc1)c1c[nH]c2ccccc12	-13	/	-29%	20%	40µM*
Cc1ccsc1/C=C1\CCc2ccccc2C1=O	69	-3%	10µM*	/	14%
N=c1c2c(ncn1Cc1ccco1)Oc1c(ccc3ccccc13)C2c1ccccc1 (stereo unspecified)	-38	1%	?	15µM*	-2%
COCCCNc1nc2c([nH]1)c(=O)[nH]c(=O)n2C	23	-3%	0%	11%	-7%
COc1cccc(CN2CCN(Cc3c(C)nn(C(C)C)c3C)CC2CCO)c1 (stereo unspecified)	-36	-1%	10µM*	-1%	-8%[57.1 µM]
O=Cc1[nH]c2ccccc2c1N(C(=O)CCl)c1ccc([N+](=O)[O-])cc1	-101*	-21%	0%	?	3.2µM*
CSC1=NC(C)(C)C=C(/C=C/c2c(Cl)cccc2Cl)N1	20	-19%	?	?	16µM*
Cc1c(Cl)c(C(F)F)nn1CC(=O)NC1C(=O)N2C(C(=O)O)=C(CSc3nnnn3C)CSC12 (stereo unspecified)	?	-20%	117%	-1%	4µM*
Cc1ccc(C(=O)NCCN2C3=NC[C@@H](Cc4ccccc4)N3C[C@H]2Cc2ccc(O)cc2)cc1Br	?	5%	?	9.3µM*	-16%
Cc1cc(Nc2ccc(C(=O)O)cc2)nc(N)n1	30	-29%	22%	1%	3%
CC(C)(C)NC(=O)c1ccncc1	-13	2%	10µM*	/	5%
CCCCCCCCN1C(=O)[C@H](CC(=O)N2CCN(C(=O)c3ccco3)CC2)C[C@@]2(C(=O)OC)CC(C)(C)CC=C12	37	/	/	/	/
O=C(COC(=O)c1c2c(nc3ccccc13)/C(=C/c1ccco1)CC2)NC1CCCC1	-12	?	?	-19%	5µM*
SMILES	HCMV antiviral	Giardia FBPA inh	Pf growth 96h	Pf growth 48h	Sm TGR block
COc1ccc(OC)c(S(=O)(=O)NC(=O)C2(C)CCN2C(=O)Cc2ccccc2Cl)c1 (stereo unspecified)	8	/	/	/	/
O=c1c2cnn(-c3ccc(Cl)cc3)c2ncn1Cc1ccc(Cl)cc1Cl	20	/	/	/	-3%
C#CCCCO/N=C1/C[C@@H](O)[C@@H](O)[C@@H]2[C@@H]3C(=O)N(C4CCCCC4)C(=O)[C@H]3CC[C@H]12	/	-1%[12.9 µM]	/	/	/
COc1ccc(-c2nsc3c(N4CCCCC4C)ncnc23)cc1 (stereo unspecified)	-97*	0%	-13%	-8%	/
COC(=O)CCC(=O)OC1(C)C(=O)C=C2C=C(C3CC3)N(Cc3ccco3)C=C2C1=O (stereo unspecified)	-20	?	?	12µM*	32µM*
Cc1ccc(N=C2NC(=O)/C(=C/C=C/c3ccco3)S2)cc1	84	-14%	?	?	45µM*
Cc1nc(-c2ccccc2)sc1CCNC(=O)C(=O)Nc1ccc2c(c1)OCO2	21	/	/	/	6%
S=C1NCc2cncnc2N1	27	/	/	/	/
CN1C(=O)C(c2nnc(Nc3cccc4ccccc34)s2)C2CC1(C)Oc1ccccc12 (stereo unspecified)	-3	-8%	4.7µM*	?	-1%
CC(=O)Nc1ccc(/C=N/Nc2nc3ccccc3[nH]2)cc1	47	7%	?	1.9µM*	0%
Cc1ccc(Nc2ccc(N3CCN(C(=O)c4cccc([N+](=O)[O-])c4)CC3)nn2)cc1	-62*	/	/	/	4%
CCOC(=O)c1c(NC(=O)C2=C(C)NC(=S)NC2c2ccc(C)cc2)sc(C)c1C (stereo unspecified)	49	0%	?	12µM*	1%
CCOC(=O)C(NC(=O)CC)(Nc1ccccc1OC)C(F)(F)F (stereo unspecified)	-4	-7%	49%	1%	-1%
COc1ccc(-c2onc3ccc(C(=O)/C=C/N(C)C)cc23)cc1	25	-6%	?	10µM*	5%
O=[N+]([O-])c1ccc(Cc2ccccn2)c([N+](=O)[O-])c1	12	/	/	/	/
CC(C)(C)NCc1cc(Br)ccc1OCc1cccs1	-30	-3%	29%	?	5%
COc1ccc(-c2nc(CS(=O)CC(=O)N3CCCC3)c(C)o2)cc1 (stereo unspecified)	19	1%	-10%	30%	7.1µM*
Cc1ccc(-n2ncc3c(N4CCCCCC4)ncnc32)cc1	-99*	/	/	/	2%
COC(=O)c1sccc1N(C)S(C)(=O)=O	-18	7%	15%	10%	11%
N#CC(c1ccc(Cl)nn1)c1ccccc1Cl (stereo unspecified)	-63*	2%	-2%	/	8%
CCOc1ccc(S(=O)(=O)N2CCOCC2)cc1NC(=O)CSCc1ccc(C)cc1	-15	/	?	9.3µM*	-13%
Oc1ccccc1CN1CCCC(N2CCc3ccccc3C2)C1 (stereo unspecified)	73	-19%	5.2µM*	9.3µM*	0%
CC1CCN(c2ccc(C(=O)OCC(=O)NCCN3C(=O)CSC3=O)cc2[N+](=O)[O-])CC1	-78*	-2%	34%	11%	-7%
CCOC(=O)c1cc(-c2ccccc2)sc1NC(=O)CSc1nnnn1C	6	-9%	?	?	-17%
